# Key:
# [1] = biological target: Tyrosine-protein kinase receptor UFO (Homo sapiens) (UniProt P30530); conditions: at 1 µM
# [2] = biological target: Tyrosine-protein kinase Blk (Homo sapiens) (UniProt P51451); conditions: at 0.1 µM
# [3] = biological target: Tyrosine-protein kinase Blk (Homo sapiens) (UniProt P51451); conditions: at 1 µM
# [4] = biological target: T1, Cytoplasmic tyrosine-protein kinase BMX (Homo sapiens) (UniProt P51813); conditions: at 0.1 µM
# T1 sequence (whole entry): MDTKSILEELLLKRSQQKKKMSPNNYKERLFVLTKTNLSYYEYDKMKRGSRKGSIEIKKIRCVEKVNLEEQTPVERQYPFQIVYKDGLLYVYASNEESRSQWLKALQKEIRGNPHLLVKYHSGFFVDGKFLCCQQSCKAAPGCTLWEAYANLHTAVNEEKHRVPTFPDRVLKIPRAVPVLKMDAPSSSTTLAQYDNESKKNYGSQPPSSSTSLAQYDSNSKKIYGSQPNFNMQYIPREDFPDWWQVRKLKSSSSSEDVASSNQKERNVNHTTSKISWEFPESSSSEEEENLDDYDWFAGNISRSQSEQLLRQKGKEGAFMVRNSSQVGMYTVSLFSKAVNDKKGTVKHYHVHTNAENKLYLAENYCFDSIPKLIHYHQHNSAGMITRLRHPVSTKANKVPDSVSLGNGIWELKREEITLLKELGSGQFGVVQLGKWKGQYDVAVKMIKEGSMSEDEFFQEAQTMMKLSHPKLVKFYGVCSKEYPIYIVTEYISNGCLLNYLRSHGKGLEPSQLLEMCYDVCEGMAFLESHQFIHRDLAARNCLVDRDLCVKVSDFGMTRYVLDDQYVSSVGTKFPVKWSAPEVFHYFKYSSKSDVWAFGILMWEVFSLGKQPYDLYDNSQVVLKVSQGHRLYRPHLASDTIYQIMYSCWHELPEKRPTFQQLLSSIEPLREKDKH
# [5] = biological target: T1, Cytoplasmic tyrosine-protein kinase BMX (Homo sapiens); conditions: at 1 µM
# [6] = biological target: Protein-tyrosine kinase 6 (Homo sapiens) (UniProt Q13882); conditions: at 0.1 µM
# [7] = biological target: Protein-tyrosine kinase 6 (Homo sapiens) (UniProt Q13882); conditions: at 1 µM
# [8] = biological target: Tyrosine-protein kinase BTK (Homo sapiens) (UniProt Q06187); conditions: at 0.1 µM
# [9] = biological target: Tyrosine-protein kinase BTK (Homo sapiens) (UniProt Q06187); conditions: at 1 µM
# [10] = biological target: Tyrosine-protein kinase CSK (Homo sapiens) (UniProt P41240); conditions: at 0.1 µM;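 also: value given is the averaged percent inhibition of CSK kinase activity, from the GSK PKIS kinase inhibitor set screening panel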
# Sequence of Tyrosine-protein kinase CSK (Homo sapiens) (P41240 2-450 limits assumed): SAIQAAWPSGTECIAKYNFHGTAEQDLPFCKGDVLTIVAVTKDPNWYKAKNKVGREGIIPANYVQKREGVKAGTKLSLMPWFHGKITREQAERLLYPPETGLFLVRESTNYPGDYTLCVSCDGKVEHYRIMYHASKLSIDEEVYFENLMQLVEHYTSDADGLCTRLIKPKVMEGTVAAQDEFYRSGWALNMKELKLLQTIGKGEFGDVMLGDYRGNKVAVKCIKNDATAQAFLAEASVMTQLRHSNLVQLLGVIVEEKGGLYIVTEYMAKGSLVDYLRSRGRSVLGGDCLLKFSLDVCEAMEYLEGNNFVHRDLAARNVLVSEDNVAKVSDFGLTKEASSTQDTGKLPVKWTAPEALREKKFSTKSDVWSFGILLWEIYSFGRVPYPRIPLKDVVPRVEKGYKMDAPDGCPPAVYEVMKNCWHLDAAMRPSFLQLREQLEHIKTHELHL
# Sequence of Tyrosine-protein kinase Blk (Homo sapiens) (P51451 2-505 limits assumed): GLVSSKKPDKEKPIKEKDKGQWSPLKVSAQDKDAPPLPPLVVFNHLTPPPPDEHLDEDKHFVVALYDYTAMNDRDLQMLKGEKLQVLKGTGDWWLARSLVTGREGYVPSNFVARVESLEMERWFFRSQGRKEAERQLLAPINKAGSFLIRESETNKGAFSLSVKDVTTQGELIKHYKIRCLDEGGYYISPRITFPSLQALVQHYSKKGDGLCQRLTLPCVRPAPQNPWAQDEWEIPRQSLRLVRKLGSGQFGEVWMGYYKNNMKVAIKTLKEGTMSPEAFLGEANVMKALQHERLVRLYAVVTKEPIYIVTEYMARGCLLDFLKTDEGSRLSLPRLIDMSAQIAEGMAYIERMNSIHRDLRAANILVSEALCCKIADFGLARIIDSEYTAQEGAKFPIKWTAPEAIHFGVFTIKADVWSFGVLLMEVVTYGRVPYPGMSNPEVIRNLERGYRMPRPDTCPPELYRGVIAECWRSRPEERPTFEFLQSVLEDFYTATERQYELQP
# Sequence of Protein-tyrosine kinase 6 (Homo sapiens) (Q13882 whole entry, looked up): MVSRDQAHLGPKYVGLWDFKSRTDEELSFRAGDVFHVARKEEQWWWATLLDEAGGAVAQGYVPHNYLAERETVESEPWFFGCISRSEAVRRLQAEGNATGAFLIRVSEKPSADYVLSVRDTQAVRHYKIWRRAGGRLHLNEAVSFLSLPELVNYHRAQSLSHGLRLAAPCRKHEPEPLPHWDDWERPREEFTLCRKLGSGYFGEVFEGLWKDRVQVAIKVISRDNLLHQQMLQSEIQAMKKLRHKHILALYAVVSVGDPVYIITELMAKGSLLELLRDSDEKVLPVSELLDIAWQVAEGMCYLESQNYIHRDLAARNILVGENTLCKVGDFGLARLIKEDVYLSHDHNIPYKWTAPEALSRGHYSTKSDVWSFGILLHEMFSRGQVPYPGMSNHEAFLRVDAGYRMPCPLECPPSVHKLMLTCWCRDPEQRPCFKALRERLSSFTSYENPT
# Sequence of Tyrosine-protein kinase receptor UFO (Homo sapiens) (P30530 whole entry): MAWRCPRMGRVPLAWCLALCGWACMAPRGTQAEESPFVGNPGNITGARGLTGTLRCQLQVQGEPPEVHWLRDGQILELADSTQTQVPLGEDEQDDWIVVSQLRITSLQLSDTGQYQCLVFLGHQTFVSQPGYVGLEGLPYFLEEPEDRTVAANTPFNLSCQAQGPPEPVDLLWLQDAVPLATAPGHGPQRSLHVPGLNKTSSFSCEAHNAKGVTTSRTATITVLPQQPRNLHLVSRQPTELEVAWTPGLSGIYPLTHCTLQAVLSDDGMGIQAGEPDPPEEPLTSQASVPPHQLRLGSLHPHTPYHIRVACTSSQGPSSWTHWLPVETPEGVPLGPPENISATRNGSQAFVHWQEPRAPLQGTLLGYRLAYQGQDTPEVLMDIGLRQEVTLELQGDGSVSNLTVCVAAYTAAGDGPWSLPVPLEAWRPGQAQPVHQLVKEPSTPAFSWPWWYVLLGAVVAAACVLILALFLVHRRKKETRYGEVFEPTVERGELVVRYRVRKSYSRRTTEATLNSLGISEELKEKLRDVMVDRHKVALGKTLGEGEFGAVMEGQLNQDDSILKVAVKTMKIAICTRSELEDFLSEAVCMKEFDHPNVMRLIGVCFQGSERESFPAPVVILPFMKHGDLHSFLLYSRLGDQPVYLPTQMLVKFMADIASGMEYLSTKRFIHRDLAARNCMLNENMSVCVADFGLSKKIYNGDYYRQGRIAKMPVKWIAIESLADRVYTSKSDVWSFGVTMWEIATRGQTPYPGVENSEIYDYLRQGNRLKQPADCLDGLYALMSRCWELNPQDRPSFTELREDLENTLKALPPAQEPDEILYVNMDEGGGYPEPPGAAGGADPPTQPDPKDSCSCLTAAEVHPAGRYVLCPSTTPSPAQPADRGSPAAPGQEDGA
# Sequence of Tyrosine-protein kinase BTK (Homo sapiens) (Q06187 whole entry): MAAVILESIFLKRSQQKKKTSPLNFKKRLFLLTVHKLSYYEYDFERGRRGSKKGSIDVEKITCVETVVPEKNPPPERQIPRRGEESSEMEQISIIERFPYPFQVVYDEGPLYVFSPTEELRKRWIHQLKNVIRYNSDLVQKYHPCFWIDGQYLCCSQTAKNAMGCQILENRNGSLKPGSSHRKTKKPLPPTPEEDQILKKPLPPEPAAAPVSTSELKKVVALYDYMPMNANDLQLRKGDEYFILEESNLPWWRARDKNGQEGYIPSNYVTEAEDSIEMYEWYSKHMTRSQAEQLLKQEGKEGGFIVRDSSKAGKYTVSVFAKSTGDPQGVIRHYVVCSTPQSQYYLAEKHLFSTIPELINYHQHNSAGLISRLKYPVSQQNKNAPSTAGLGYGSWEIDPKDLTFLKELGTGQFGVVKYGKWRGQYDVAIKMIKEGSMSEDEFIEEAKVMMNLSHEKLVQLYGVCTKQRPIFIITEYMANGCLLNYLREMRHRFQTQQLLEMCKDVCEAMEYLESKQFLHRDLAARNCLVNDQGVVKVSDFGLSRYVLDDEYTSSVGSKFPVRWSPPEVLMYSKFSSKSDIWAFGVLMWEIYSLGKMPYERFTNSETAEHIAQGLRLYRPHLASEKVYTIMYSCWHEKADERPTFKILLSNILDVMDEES
Structure (SMILES),inhibition [1] [%],inhibition [2] [%],inhibition [3] [%],inhibition [4] [%],inhibition [5] [%],inhibition [6] [%],inhibition [7] [%],inhibition [8] [%],inhibition [9] [%],inhibition [10] [%]
CCn1c(-c2nonc2N)nc2cnc(Oc3cccc(NC(=O)c4ccc(OCCN5CCOCC5)cc4)c3)cc21,-2.93,2.22,2.41,0.58,2.53,0.94,4.32,-1.45,-2.04,2.95
O=C1NC(=O)C(c2ccc(Cl)cc2)=C1Nc1ccc(Cl)c(C(=O)O)c1,7.43,-0.2,-2.5,-4.08,-3.08,0.06,-1.29,-0.05,0.05,-3.37
COc1cc2ncn(-c3cc(O[C@H](C)c4ccccc4Cl)c(C(N)=O)s3)c2cc1OC,8.37,5.28,23.4,2.09,9.76,-0.56,3.6,1.78,6.48,4.29
COc1ccc(-c2ccncc2)cc1C(N)=O,-7.29,3.55,3.47,3.29,5.58,3.09,3.57,-1.01,-0.13,2.75
CCn1c(-c2nonc2N)nc2c(N3CCCC3)nccc21,4.04,-1.15,-2.43,-2.04,-1.4,-1.28,-2.02,0.03,-1.53,-7.4
CS(=O)(=O)CCNCc1ccc(-c2ccc3ncnc(Nc4ccc(OCc5cccc(F)c5)c(C(F)(F)F)c4)c3c2)o1,-5.02,2.7,3.9,3.53,3.77,4.08,5.42,0.73,-0.77,2.85
O=C1NC(=O)C(c2ccccc2Cl)=C1Nc1cccc(O)c1,-1.28,1.66,4.61,2.35,4.21,3.64,2.79,0.01,1.37,1.31
CC1=C(C(=O)Nc2ccc3[nH]ncc3c2)C(c2ccc(Cl)c(Cl)c2)CC(=O)N1 (centres undefined),-5.55,1.97,18.3,-1.91,2.22,3.17,3.02,0.53,3.13,1.65
COC(=O)Nc1nc2cc(Oc3ccc(NC(=O)Nc4cccc(C(=O)O)c4)cc3)ccc2[nH]1,-0.32,-1.59,0.01,0.22,0.47,0.95,-0.37,-1.95,-2.57,2.42
CCN1CCC(CC(=O)Nc2n[nH]c3nc(-c4cccs4)c(Br)cc23)CC1,2.24,-1.4,0.14,-3.73,-1.1,-3.07,0.94,-1.38,0.05,–
Cc1cccc(-c2n[nH]cc2-c2ccc3ncccc3n2)n1,0.83,1.31,3.22,3,0.92,0.3,2.48,-0.91,-1.51,-1.25
CCCN1CCC=C(c2ccc(Nc3nc(Nc4ccccc4C(N)=O)c4cc[nH]c4n3)c(C)c2)C1,58.1,1.84,9.78,3.95,7.54,1.91,17.4,-2.03,-0.62,-1.32
NCc1ccc(-c2nc(-c3ccc(Cl)c(O)c3)c(-c3ccncc3)[nH]2)cc1,3.04,0.72,10.4,12.4,28.9,13.9,58.7,1.91,6.57,-0.21
COc1ccccc1Nc1ncc(-c2ccccc2)o1,-5.15,4.5,5.8,4.01,6.53,2.03,6.6,0.53,3.39,2.72
COc1cccc(-n2ncc3c(N/N=C/c4cccc(F)c4)ncnc32)c1,1.49,-0.8,17.9,16.8,13.8,-0.23,5.33,-5.62,-4.52,1.19
CNC(=O)c1cncc(/C=C/c2c(Cl)cccc2Cl)c1,-1.76,-1.91,5.69,4.95,22.8,13.5,56,-3.87,0.37,0.49
O=C1Nc2ccc(C(=O)c3ccco3)cc2C1=Cc1cc(Cl)c(O)c(Cl)c1,-5.53,3.04,19.1,-1.7,5.27,4.83,6.88,1.4,1.76,6.31

Structure (SMILES),inhibition [1] [%],inhibition [2] [%],inhibition [3] [%],inhibition [4] [%],inhibition [5] [%],inhibition [6] [%],inhibition [7] [%],inhibition [8] [%],inhibition [9] [%],inhibition [10] [%]
CS(=O)(=O)CCN(CC#N)Cc1ccc(-c2ccc3ncnc(Nc4ccc(OCc5cccc(F)c5)c(Cl)c4)c3c2)o1,-5.07,-2.59,-2.7,1.65,3.9,2.35,4.81,-4.96,-5.01,3.24
COc1cc2ncn(-c3cc(OCc4ccccc4C(F)(F)F)c(C(N)=O)s3)c2cc1OC,-1.95,1.67,17.8,4.67,8.1,3.25,5.16,-3.7,-1.82,3.11
COC(=O)Nc1nc2cc(Oc3cccc(NC(=O)Nc4cc(C(F)(F)F)ccc4F)c3)ccc2[nH]1,1.25,-0.47,1.35,1.84,-1.52,-1.63,-2.33,-0.22,-0.18,-2.03
COc1ccc2cc(-c3c(-c4ccncc4)nc(-c4ccc([S+](C)[O-])cc4)n3C)ccc2c1 (centres undefined),-3.32,1.88,6.67,4.9,3.64,8.25,42,0.83,1.4,1.52
O=C1NC(=O)C(c2cccc(Cl)c2)=C1Nc1ccc(O)c(Cl)c1,-0.83,0.13,5.96,4.05,1.46,-2.09,-2.04,-0.33,1.57,0.82
CCn1c(-c2nonc2N)nc2c(C#CC(C)(C)O)nc(CN3CCCC3)cc21,1.53,-0.49,0.66,2.82,-1.55,-2.67,-1.74,-1.44,-1.15,-0.07
[O-][S+]1CCN(Cc2ccc(-c3ccc4ncnc(Nc5ccc(OCc6ccccc6)c(F)c5)c4c3)o2)CC1,-2.42,1.92,5.97,4.65,5.88,0.34,6.21,1.11,1.74,3.39
CCn1c(-c2nonc2N)nc2ccncc21,1.22,0.68,2.01,3.88,-0.38,-0.74,-3.65,-0.43,1.46,-1.68
O=C1NC(=O)C(N2CCc3ccccc32)=C1c1ccc(Cl)cc1,-2.89,2.66,4.59,-0.48,5.82,4.84,4.71,0.29,0.58,3.38
c1cnn2ncc(-c3ccnc(Nc4ccc5c(c4)OCCO5)n3)c2c1,10.1,3.13,9.58,1.58,14.5,6.27,13.7,1.69,3.99,4.46
COc1ccc(COc2ccc(Cc3cnc(N)nc3N)cc2OC)cc1,8.25,0.45,0.47,0.39,2.06,-1.66,-1.6,0.23,3.61,0.54
CCn1c(-c2nonc2N)nc2c(C#CC(C)(C)O)nc(OC[C@@H](N)c3ccccc3)cc21,3.03,0.59,0.29,-0.32,0.02,0.79,-0.34,-0.1,1.72,-1.24
Cc1cc(O)cc(C)c1/C=C/c1cncc(-c2nn[nH]n2)c1,-3.63,0.83,48.1,11.2,66.3,29.6,86.3,-0.39,7.14,8.08
COc1cc2ncn(-c3cc(O[C@@H](C)c4ccccc4Cl)c(C(N)=O)s3)c2cc1OC,-5.82,11.1,51.2,2.71,6.64,-0.13,7.91,-0.58,1.4,1.7
Cc1ccc(NC(=O)c2ccnc(N3CCCC3)c2)cc1-c1ccc(C(=O)NCC2CC2)cc1,1.21,-1.39,-0.22,2.83,4.79,4.19,3.04,-3.6,-2.42,2.53
Nc1nc(-c2ccc3c(c2)C(=Cc2cc(Br)c(O)c(Br)c2)C(=O)N3)cs1,2.96,-4.1,5.56,-0.96,-0.09,-1.42,0.1,-1.45,-0.23,-4.69

# From ChEMBL document CHEMBL1961873, “Compounds: GSK PKIS; Assays: Nanosyn kinase panel” (2012)
